The results in this text go back to PubChem BioAssay (NCI).

The panel holds about 83,000 compounds, 20% with a hit somewhere; the sample as a whole holds those more often.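 The endpoint reported here, percent growth, reads 100 for growth as untreated, 0 for no net growth and -100 for all cells dead.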 Unmarked numbers belong to inactive results. Active and inactive are the calls of the source. Rule for the calls: active = growth percent below 10; inactive = the rest.

Test in all cases: NCI-60 one-dose screen, 48 h (100 = growth as untreated, 0 = no growth, -100 = all killed)
Holding throughout (conditions): 10 µM unless noted

Test [1] concerns NCI-H23 lung.
Test [2] has as its system NCI-H226 lung.
For test [3], the system named is NCI-H322M lung.
Test [4] relates to HOP-62 NSCLC.
In test [5] the test system is NCI-H460 lung.
For test [6], the system named is HOP-92 NSCLC.
The subject of test [7] is NCI-H522 lung.
In test [8] the test system is A549/ATCC NSCLC.
Test [9] deals with 786-0 renal.
Test [10] deals with COLO 205 colon.

With `C=C(C)[C@@H]1CC[C@]2(CO)CC[C@]3(C)[C@H](CC[C@@H]4[C@@]5(C)CC[C@H](O)C(C)(C)[C@@H]5CC[C@]43C)[C@@H]12`, the growth in test [1] was 25.9%; in test [2], 37.5%; in test [3], 68.9%; in test [4], 43.2%; in test [5], 31.4%; in [6], 36.4%. Also, the growth in test [7] was 40.2%; in test [8], -3.89% (active); in [9], -7.62% (active); in [10], 52.5%.
As to `NC(CO)(CO)c1ccccc1`, the growth in [1] was 99.1%; in test [2] it was 96.6%; in test [3] it was 101%; in [4], 100%; in test [5], 99.1%; in test [6], 88.1%. Besides, the growth in [7] is 95.3%; in test [8], 100%; in test [9], 106%; in test [10] it was 103%.
`C/C(Cc1ccccc1)=N\O`: the growth in [1] was 109%; in test [2], 112%; in test [3], 110%; in [4] it was 118%; in test [5], 107%; in test [6], 84%. Further, the growth was 106% in test [7], 103% in test [8], 102% in test [9] and 116% in [10].
For `Oc1cc(O)c2c(c1)O[C@H](c1ccc(O)c(O)c1)[C@@H](O)C2`, the growth in [1] was 95.2%; in [2] it was 96.6%; in test [3], 105%; in [4], 107%; in [5] it was 113%; in test [6], 98.5%. Also, the growth in test [7] was 89.5%; in test [8], 97%; in test [9], 106%; in test [10], 108%.
For the compound `C=C1C(=O)C2CCC1C2` (stereo not given), the growth in [1] is 107%; in [2], 99.8%; in test [3], 97.5%; in [4], 102%; in [5], 113%; in test [6], 102%. Moreover, the growth in test [7] is 91.8%; in test [8] it was 98.4%; in test [9], 92.8%; in [10], 112%.
For `CC(=O)c1cc(O)ccc1O`, the growth in test [1] is 92.9%; in [2], 98%; in test [3], 97.4%; in test [4], 89.3%; in test [5], 108%; in [6], 58.9%. Moreover, the growth in [7] is 100%; in test [8] it was 103%; in test [9] it was 94.5%; in test [10], 123%.
With `CCC(=O)C1C(=O)c2ccccc2C1=O`, the growth in test [1] was 101%; in [2], 104%; in test [3], 102%; in [4], 99%; in [5], 115%; in test [6], 85.8%. The growth is 86.6% in [7], 113% in [8], 107% in test [9] and 122% in test [10].
Take `O=C(O)c1ccc(OCc2ccccc2)cc1`: the growth in test [1] is 95.5%; in [2] it was 90.2%; in [3], 93.5%; in test [4], 93%; in test [5], 108%; in test [6] it was 93.2%. In addition, the growth in [7] is 92.4%; in [8], 94.5%; in [9], 99.4%; in [10], 104%.
As for `CCCCc1ccc2nc(NC(=O)OC)[nH]c2c1`, the growth in test [1] is 14.1%; in test [2], 63.4%; in test [3], 50.2%; in test [4], 24.2%; in test [5] it was 2.11% (active); in test [6], 60.7%. For the same compound, the growth in test [7] was -9.52% (active); in test [8], 18.4%; in test [9] it was 16.5%; in [10], -45.8% (active).
`CS(=O)(=O)c1ccc(/C=C\C(=O)O)cc1`: the growth in [1] is 106%; in test [2], 96.1%; in test [3], 108%; in test [4] it was 99.5%; in test [5] it was 94.3%; in test [6], 94%. For the same compound, the growth in test [7] is 99.5%; in [8], 106%; in [9] it was 108%; in test [10], 109%.
Regarding `Cc1ccc(/C=N/NC(N)=S)s1`, the growth was 99.7% in [1]; 99.1% in [2]; 98.9% in test [3]; 102% in test [4]; 103% in test [5]; 100% in test [6]. In addition, the growth in test [7] was 105%; in [8] it was 109%; in test [9], 109%; in test [10] it was 104%.
With `CCOC(=O)c1ccc(Nc2sc(C(=O)c3ccc(Br)cc3)c(N)c2C#N)cc1`, the growth in test [1] was 45.4%; in [2], 56%; in test [3], 37.9%; in test [4], 24%; in [5], 13.1%; in test [6], 40.1%. The growth in test [7] was 8.98% (active); in [8], 30.7%; in test [9], 22.8%; in test [10], 11.4%.
With `CC(=O)NNC(=S)/N=C\C(C(=O)c1ccccc1)=C(/O)c1ccccc1`, the growth in [1] was 90.1%; in test [2], 96.2%; in test [3], 94.1%; in test [4] it was 88.2%; in [5], 110%; in test [6] it was 100%. Also, the growth was 86.3% in test [7], 87.3% in test [8], 99.8% in test [9] and 108% in test [10].
`Oc1cc2ccccc2c(-c2c(O)c(O)cc3ccccc23)c1O`: the growth was 41.5% in [1]; 39.6% in [2]; 47.9% in test [3]; 42.3% in test [4]; 9.65% (active) in test [5]; -22.5% (active) in test [6]. Moreover, the growth was 1.24% (active) in test [7], 36.1% in test [8], 50% in [9] and 58.1% in [10].
Turning to `CCOc1ccc2c(c1)c(C)cc(C)[n+]2CC`, the growth in test [1] is 43.5%; in test [2], 82.8%; in test [3], 83.2%; in [4], 80.7%; in test [5], 109%; in test [6] it was 54.2%. The growth in test [7] is 46.1%; in test [8], 45.4%; in test [9], 79.4%; in test [10] it was 65.5%.
In the case of `CCCCN(C(=O)CC)c1ccccc1`, the growth in test [1] was 99.9%; in test [2], 107%; in test [3], 97.9%; in test [4] it was 105%; in test [5] it was 103%; in test [6], 109%. Moreover, the growth in test [7] is 95.3%; in test [8], 96.5%; in test [9] it was 99.2%; in [10] it was 99.7%.
For `CCOC(=O)C(=O)CC(=O)c1ccccc1`, the growth in [1] was 95.4%; in test [2] it was 86.6%; in test [3], 94.5%; in test [4] it was 94.9%; in test [5], -12.5% (active); in test [6] it was 79.6%. Further, the growth in test [7] was 98.8%; in test [8] it was 96.5%; in [9], 103%; in test [10] it was 100%.
As to `CCOC(=O)C1(N)CCCCC1`, the growth was 96.8% in test [1]; 98.6% in test [2]; 107% in test [3]; 102% in test [4]; 112% in test [5]; 102% in [6]. Also, the growth is 96.8% in test [7], 100% in test [8], 101% in test [9] and 110% in test [10].
With `Cc1c(Cl)cccc1N=C=S`, the growth in test [1] was 85%; in test [2], 101%; in test [3] it was 95.4%; in [4], 88.5%; in test [5], 101%; in [6], 69.6%. The growth in [7] was 86.8%; in test [8], 90.4%; in test [9], 101%; in test [10], 117%.
`O=C(O)Cc1ccccn1`: the growth in test [1] is 102%; in [2], 102%; in test [3], 102%; in test [4], 109%; in test [5] it was 108%; in test [6] it was 99.1%. In addition, the growth is 100% in test [7], 106% in test [8], 102% in test [9] and 97.8% in [10].
Regarding `CN1C(=O)NC(c2ccc(Cl)cc2)(c2ccc(Cl)cc2)C1=O`, the growth in test [1] was 98.2%; in test [2], 94.1%; in test [3] it was 119%; in test [4], 125%; in test [5] it was 111%; in test [6] it was 58.4%. Besides, the growth in test [7] was 108%; in [8], 115%; in [9], 106%; in test [10] it was 122%.
As for `CC(=O)OC/C(C)=C\CC(C)COC(C)=O` (stereo not given), the growth in test [1] was 112%; in [2] it was 103%; in test [3], 102%; in test [4] it was 96.9%; in [5], 102%; in [6] it was 69.8%. In addition, the growth in test [7] is 110%; in test [8], 106%; in test [9], 96.7%; in test [10] it was 104%.
As to `O=C(O)C1CCCN1C(=O)OCc1ccccc1` (stereo not given), the growth in test [1] was 104%; in test [2], 108%; in [3] it was 104%; in [4], 127%; in [5] it was 102%; in [6], 122%. Besides, the growth in test [7] was 85.6%; in test [8] it was 93.7%; in [9], 106%; in [10] it was 107%.
Regarding `Cc1ccc(NC(=S)N2CCOCC2)cc1C`, the growth in [1] was 107%; in test [2], 92.4%; in test [3] it was 85.5%; in test [4] it was 99.7%; in [5], 106%; in [6], 95%. For the same compound, the growth is 84.2% in [7], 96.8% in [8], 97% in [9] and 118% in [10].
As to `Cn1c(=O)c2[nH]c(CC(=O)O)nc2n(C)c1=O`, the growth in test [1] was 100%; in test [2] it was 90.9%; in test [3], 99.6%; in test [4] it was 97.2%; in test [5] it was 110%; in [6], 113%. Besides, the growth in test [7] was 86.4%; in test [8], 91.4%; in [9] it was 106%; in [10], 109%.
Consider `C/C(=N\O)c1ccccn1`, for which the growth was 104% in test [1]; 98% in test [2]; 101% in test [3]; 102% in test [4]; 103% in test [5]; 95.4% in test [6]. Moreover, the growth in [7] was 83.2%; in test [8] it was 91.2%; in test [9], 101%; in test [10], 108%.
As to `C=CCNC(=S)N/C=C(/C(=O)c1ccccc1)c1ccccc1`, the growth in test [1] is 97.4%; in test [2] it was 104%; in test [3] it was 111%; in [4], 96.7%; in [5], 104%; in test [6], 95.7%. Besides, the growth in test [7] was 109%; in test [8], 103%; in test [9], 111%; in test [10], 95.3%.
As for `CC(C)c1ccccc1NC(=O)N1CCC(C(C)C)CC1`, the growth was 107% in [1]; 95.4% in test [2]; 97.7% in [3]; 107% in test [4]; 107% in test [5]; 95.8% in [6]. The growth in test [7] is 106%; in test [8], 101%; in test [9], 103%; in [10] it was 117%.
For `CC(C)(CC(=O)O)CC(=O)O`, the growth in [1] is 100%; in test [2], 96.5%; in test [3], 96.7%; in test [4], 111%; in [5], 102%; in test [6], 96.6%. Also, the growth in test [7] is 98.5%; in test [8] it was 101%; in test [9] it was 102%; in test [10], 119%.
Consider `C#CC(O)c1ccccc1` (stereo not given), for which the growth is 106% in test [1]; 99.7% in test [2]; 104% in test [3]; 108% in test [4]; 104% in test [5]; 85.9% in test [6]. In addition, the growth in test [7] was 102%; in [8] it was 101%; in [9] it was 95.6%; in test [10], 108%.
